# Laboratory results taken from the supplement of paper PMC11402862.
# Tested on: PPARalpha LBD (GAL4 fusion)
# Assay: luciferase reporter transactivation, fold of solvent control; higher = stronger receptor activation
# Details: HEK293T, exposure time: 24 h
# Description: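 HEK293T cells were transiently transfected with a GAL4-DBD fused to the ligand-binding domain of a human nuclear receptor (PPARα, PPARγ, PPARδ, FXR, LXRα, PXR, RARα or CAR), the GAL4-(UAS)5-TK firefly luciferase reporter and a Renilla luciferase normalisation plasmid. Cells were exposed to compound for 24 h in 0.5% DMSO. Firefly/Renilla luciferase was expressed as fold of the solvent control (=1). Values are the mean of 2-3 biological replicates; receptor agonists were used as positive controls.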
Compound,luciferase reporter transactivation (concentration: 1 µM),luciferase reporter transactivation (concentration: 5 µM),luciferase reporter transactivation (concentration: 10 µM),luciferase reporter transactivation (concentration: 25 µM),luciferase reporter transactivation (concentration: 50 µM),luciferase reporter transactivation (concentration: 100 µM),luciferase reporter transactivation (concentration: 250 µM),luciferase reporter transactivation (concentration: 500 µM)
O=C(O)C(F)(F)C(F)(F)C(F)(F)C(F)(F)F [perfluoropentanoic acid],1.14,1.05,1.12,1.18,1.15,1.31,1.35,1.58
OCCC(F)(F)C(F)(F)C(F)(F)C(F)(F)C(F)(F)C(F)(F)F [6:2 fluorotelomer alcohol],0.709,0.741,0.818,0.925,0.748,0.765,0.656,0.825
O=S(=O)(O)CCC(F)(F)C(F)(F)C(F)(F)C(F)(F)C(F)(F)C(F)(F)F [6:2 fluorotelomer sulfonic acid],1.06,0.983,1.08,1.08,1.13,1.78,,
O=S(=O)(O)CCC(F)(F)C(F)(F)C(F)(F)C(F)(F)C(F)(F)C(F)(F)C(F)(F)C(F)(F)F [8:2 fluorotelomer sulfonic acid],1.07,1.09,1.18,1.29,1.33,1.97,1.6,1.31
CC(C)(Sc1ccc(CCN(CCCCC2CCCCC2)C(=O)NC2CCCCC2)cc1)C(=O)O,46,,,,,,,
